EPAC2 antag: qHTS for Antagonist of cAMP-regulated guanine nucleotide exchange factor 2 (EPAC2): primary screen. EPAC2 GEF exchange of Rap1B-BODIPY-GDP, fluorescence. AID 720708, 2013. Potency, µM (doses to about 114 µM), inactives show at the highest dose activity, negative = inhibition, most hits filed as inhibitors. 360,000 tested, 0.18% active. Rap guanine nucleotide exchange factor 4 (Homo sapiens), Q8WZA2; also: % is scaled to controls: 0 for no effect and ±100 for the full control effect; nearly all actives have a fitted effect of over 45% in size
EPAC2 ag: qHTS for Agonist of cAMP-regulated guanine nucleotide exchange factor 4 (EPAC2): primary screen. 360,000 tested, 0.079% active. EPAC2 activation, biochemical qHTS; response scale: 100% = 6.5 mM cAMP response. Potency, µM (titrated, usually from 154 µM), for inactives: at the highest dose activation, hits mostly activators. AID 720711, 2013; also: nearly all actives have a fitted effect of over 50% in size
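qHTS, titration series. 100 nM EPAC2 / 250 nM Rap1B-BODIPY-GDP / 50 uM GDP; RT; ex 480/em 540 nm, 5-min reads to 30 min. Norm. to 6.5 mM cAMP = activation.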
EPAC1 antag: qHTS for Antagonist of cAMP-regulated guanine nucleotide exchange factor 3 (EPAC1): primary screen; Rap guanine nucleotide exchange factor 3 (Homo sapiens), O95398; EPAC1 GEF assay, Rap1b-BODIPY-GDP exchange fluorescence; Potency, µM (titrated, usually from 115 µM), for inactives: at the highest dose activity change, negative = inhibition, actives largely listed as inhibitors; 360,000 tested, 0.14% active;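 also: plate controls were vehicle for no effect and positive control for full effect; nearly all actives have a fitted effect of over 50% in size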
USP1 inh: Inhibitors of USP1/UAF1: Primary Screen; AID 743255, 2014; 390,000 tested, 0.23% active; recombinant USP1/UAF1, Ub-Rhodamine cleavage fluorescence; Potency, µM (series often up to 57.1 µM), for inactives: at the top dose activity change, negative = inhibition, usual class: inhibitors; also: % is scaled to controls: 0 for no effect and ±100 for the full control effect; nearly all actives have a fitted effect of over 60% in size
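In this screen, compounds sit with the deubiquitinase complex (1nM) for 15 min at room temperature before Ub-Rho is added at 150nM final. Fluorescence rise is then followed for 6 reads every 60 seconds.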
ALOX12 inh: Primary qHTS assay for inhibitors of human arachidonate 12S-lipoxygenase (ALOX12): Round 2; purified 12hLO, xylenol orange hydroperoxide absorbance; Potency, µM (top dose mostly 108 µM), inactives show top-dose activity change, negative = inhibition, most hits filed as inhibitors; 580,000 tested, 1.1% active; AID 1671190, 2021; also: % is scaled to controls: 0 for no effect and ±100 for the full control effect
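Hydroperoxide product was detected by ferrous iron/xylenol orange as the 573 to 405 nm absorbance ratio. Arachidonic acid at 40 uM (final) was turned over for 30 min at room temperature by 150 nM human 12hLO, pH 7.0 Hepes buffer, after 15 min compound preincubation.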
EPAC1 agonist: qHTS for Agonist of cAMP-regulated guanine nucleotide exchange factor 3 (EPAC1): primary screen; Rap guanine nucleotide exchange factor 3 (Homo sapiens), O95398; EPAC1 agonist qHTS, biochemical assay; response scale: 100% = response to 6.5 mM cAMP; Potency, µM (series often up to 154 µM), for the others: top-dose activation, hits mostly activators; 360,000 tested, 0.073% active; also: nearly all actives have a fitted effect of over 60% in size
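Multi-concentration qHTS readout: loss of Rap1B-bound BODIPY-GDP fluorescence driven by 100 nM EPAC1 with excess GDP (50 uM), monitored kinetically at room temperature; agonist response expressed relative to 6.5 mM cAMP.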
Starred values were filed as active, the others as inactive; ? = inconclusive; nt = no result shown; ! = not active in a repeat. Rows were chosen to be rich in hits. Some 1.3% of all compounds tested hit in one or more screens of this group. Calls follow the shape of the dose curve; as a rule, active = well fitted curve in the direction sought with a large enough effect; inconclusive = small, poorly fitted or top-dose-only effect, or another doubt; inactive = no such curve, though single readings can be large; an effect the other way counts as inactive or inconclusive. Potency is read from the fitted curve at half-maximal effect.

SMILES	EPAC2 antag	EPAC2 ag	EPAC1 antag	USP1 inh	ALOX12 inh	EPAC1 agonist
COC(=O)CC(NC(=S)NC(=O)c1ccccc1)c1ccc(Br)cc1 (centres undefined)	?	5%	-15%	-22%	7.9µM*	13%
O=C(N/N=C/c1cc(Cl)cc([N+](=O)[O-])c1O)C1CC1	-14%	4%	2%	-9%	-27%	-5%
Cc1cc(Cl)ccc1OCCCc1n[nH]c(=S)n1C	nt	nt	nt	nt	22µM*	nt
COc1cccc(NC(=O)CN2C(=O)NC(c3ccc(C)cc3)C3=C2COC3=O)c1 (centres undefined)	nt	nt	nt	nt	18%	nt
NS(=O)(=O)c1ccc(N=Nc2c[nH]c(=O)c(O)c2)cc1	-28%	-11%	?	28µM*	0%	0%
CNc1ccc(Br)cc(C(=O)/C=C/c2cccc(Cl)c2Cl)c1=O	-10%	18%	-13%	?	6.3µM*	1%
C#CCN1CCN(CCOc2ccccc2)CC1	nt	nt	nt	nt	0%	nt
CC1CC2=C(NC(=S)NC2c2ccccc2F)/C(=C/c2ccccc2F)C1 (centres undefined)	-4%	7%	-10%	-7%	35µM*	4%
Cc1c(/C=C(/C#N)c2ccccn2)cc(C#N)n1C	nt	nt	nt	nt	35µM*	nt
CC(Oc1cccc(Cl)c1)C(=O)NCCc1ccccn1 (centres undefined)	nt	nt	nt	nt	1%	nt
CCNC(=O)C(C)NC(=O)c1cc2ccc(OC)cc2nc1C (centres undefined)	nt	nt	nt	nt	-13%	nt
CC(C)CCn1c(SCC(=O)c2ccccc2)nc2c1c(=O)[nH]c(=O)n2C	-6%	-1%	-24%	-3%	9%	1%
Nc1ccc(Oc2ncccn2)cc1	-29%	25%	?	7.9µM*	58%	4%
N#Cc1ccc(C(=O)N2CCC(C(=O)N3CCc4ccccc4C3)CC2)cc1	nt	nt	nt	nt	-5%	nt
NC(=O)c1cc(NC(=O)c2cc(Br)c(Br)s2)cc(C(N)=O)c1	-7%	6%	-22%	-12%	-13%	4%
Cc1c(O)nc(SC2CC(=O)N(c3ccccc3)C2=O)[nH]c1=O (centres undefined)	0%	3%	3%	-19%	?	4%
CCOc1ccccc1C(C(=O)O)N1CCN(Cc2csc(C)n2)CC1 (centres undefined)	nt	nt	nt	nt	61%	nt
O=C1C=C(Nc2cccc(Cl)c2)CC2(CCCCC2)C1	nt	nt	nt	nt	12%	nt
Cc1cccc(C(=O)NC(=S)NNC(=O)COc2c(C)cccc2C)c1	-7%	-5%	-9%	2%	25µM*	2%
CCc1c(C(=O)N2CCCN(C)CC2)csc1C	8%	3%	-2%	-9%	0%	0%
O=C(N/N=C/c1ccc(F)cc1)c1cc(-c2ccco2)nc2ccccc12	10%	-11%	79µM*	-40%	?	0%
CCCNc1c(NS(=O)(=O)c2ccc(OCC)cc2)c(=O)oc2ccccc12	nt	nt	nt	nt	-33%	nt
c1ccc(-c2cnc(CSc3nnnn3-c3ccccc3)o2)cc1	nt	nt	nt	nt	6%	nt
Cc1ccc(C)c(S(=O)(=O)/N=C2\C=C(NS(=O)(=O)c3ccccc3)C(=O)c3ccccc32)c1	?	11%	10%	16µM*	?	11%
Cc1ccc(-c2cc(-c3ccccc3)c(C#N)c(N)n2)o1	-13%	15%	-5%	-3%	0.79µM*	20%
